Laboratory results from PubChem BioAssay AID920 (The Scripps Research Institute Molecular Screening Center, 2007).
Among all 200,000 compounds or so, about 700 (0.35%) were called active. The sample holds actives, similar compounds and a random draw of the others, so the mix is not that of the screen.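 How the source made its calls: active means inhibition above a set limit, the mean inhibition across all tested compounds plus 3 SD (cut at about 34% in these data); inactive means the rest.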

Test: STAT1 signaling inhibitors, primary screen, cell-based, HTS, luciferase reporter (AID 920);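 further: 0% = IFN-gamma with DMSO and 100% = IFN-gamma with 300 µM nifuroxazide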
Details: NIH 3T3 STAT1-luciferase reporter, IFN-gamma, luminescence; at 5.5 µM; stronger effect = higher value

Row | Compound | inhibition
1 | COc1ccc(CCn2c(O)c(C=NCCCn3ccnc3)c(=O)[nH]c2=O)cc1OC | -4.43% (inactive)
2 | CN(C)/C=C(\C=[N+](C)C)c1[nH]ncc1[N+](=O)[O-] | -9.13% (inactive)
3 | CN1CCN(c2cc(N3CCNCC3)ccc2[N+](=O)[O-])CC1 | 12.4% (inactive)
4 | COc1cccc(-c2nc3ccc(N4CCN(C)CC4)cc3[nH]2)c1 | 63.1% (active)
5 | Cc1nc2ccc(N3CCN(C)CC3)cc2nc1C | -26.2% (inactive)
